CHX counter – counter-screen for Shiga toxin inhibitors: cycloheximide protein synthesis inhibition; cell reporter, cycloheximide protein synthesis inhibition counterscreen; max response, %; hit rate 12% among 300,000; AID 2314; in the data active = max response mostly above about 13%, no sharp cut-off; inactive = mostly below about 14%; also: read at 38.3 µM for the half of the compounds with a filed dose; 0% is about no effect
LmPK inh – blocks Leishmania mexicana pyruvate kinase activity; Potency, µM (series often up to 57.5 µM), for the others: top-dose activity change, negative = inhibition, hits mostly inhibitors; AID 1721; purified LmPK, Kinase-Glo ATP luminescence, 1 h; Q27686; hit rate 0.37% among 290,000; also: potency is read from the fitted curve at half-maximal effect; % is scaled to controls: 0 for no effect and ±100 for the full control effect
Target sequence (Q27686 whole entry, looked up): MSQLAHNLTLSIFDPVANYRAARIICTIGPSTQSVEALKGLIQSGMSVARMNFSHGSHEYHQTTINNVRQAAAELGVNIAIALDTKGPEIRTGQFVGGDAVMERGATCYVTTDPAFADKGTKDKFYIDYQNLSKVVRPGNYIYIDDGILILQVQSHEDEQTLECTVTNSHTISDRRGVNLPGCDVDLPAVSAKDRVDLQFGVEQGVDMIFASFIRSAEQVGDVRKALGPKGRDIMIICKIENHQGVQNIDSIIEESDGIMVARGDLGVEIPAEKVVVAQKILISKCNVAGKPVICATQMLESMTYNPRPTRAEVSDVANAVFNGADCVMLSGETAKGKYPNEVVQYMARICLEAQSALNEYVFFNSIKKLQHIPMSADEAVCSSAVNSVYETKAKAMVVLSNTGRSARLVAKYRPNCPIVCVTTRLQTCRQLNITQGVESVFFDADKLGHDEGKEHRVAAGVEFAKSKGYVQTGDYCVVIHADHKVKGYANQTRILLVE
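0.1 nM LmPK, 0.5 mM PEP, 0.1 mM ADP; 50 mM imidazole pH 7.2, 7 mM MgCl2, 50 mM KCl; 1 h RT. Kinase-Glo luminescence readout, normalized to no-enzyme (full inhibition) and uninhibited wells.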
Shiga toxin inh – blocks Shiga toxin action in Vero cells | inhibition, % at 38.7 µM | Vero cells, Shiga toxin protein synthesis inhibition reporter | AID 2315 | hit rate 9.2% among 290,000; in the data active = inhibition mostly above about 28%, no sharp cut-off; inactive = mostly below about 43%; also: 0% is about no effect
Giardia FBPA inh – Giardia lamblia aldolase inhibition; purified Giardia FBPA; Potency, µM (highest dose often 59.6 µM), for the others: top-dose activity, negative = inhibition, hits mostly inhibitors; A8B2U2; hit rate 0.71% among 290,000; also: potency is read from the fitted curve at half-maximal effect; % is scaled to controls: 0 for no effect and ±100 for the full control effect; nearly all actives have a fitted effect of over 55% in size
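Giardia FBPA (40 nM reagent) was preincubated 10 min at RT with compound (up to 57.5 uM final), then substrate plus GAPDH/TPI/NAD/arsenate coupling system with diaphorase/resazurin was added; resorufin fluorescence (525/598 nm) was read after 20 min.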
NS1 function inh – blocks influenza NS1 protein function. hit rate 0.4% among 270,000. Potency, µM (highest dose often 46.1 µM), without a hit: at the top dose activity, positive = more growth; calls by dose curve; also: potency is read from the fitted curve at half-maximal effect; actives are rising curves; nearly all actives have a fitted effect of over 50% in size
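Compounds were scored for reversing the slow growth caused by influenza A NS1 in S. cerevisiae, measured by optical density at 600 nm. Assay medium contained 2% galactose at pH 6.0; NS1-free yeast of the same strain were the positive control.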
Numbers without * were called inactive; ? = inconclusive; / = not tested or not shown; [ ] = another dose, or the depositor's remark. Hits are enriched below; roughly 14% of the tested compounds scored in any of these assays. Unless noted, calls follow the shape of the dose curve; as a rule, active = well fitted curve in the direction sought with a large enough effect; inconclusive = small, poorly fitted or top-dose-only effect, or another doubt; inactive = no such curve, though single readings can be large; an effect the other way counts as inactive or inconclusive.

SMILES	CHX counter	LmPK inh	Shiga toxin inh	Giardia FBPA inh	NS1 function inh
Cc1ccc(C(=O)/C=C\C(=O)c2ccc(C)cc2)cc1	-2	-26%	5	3%	-53%
CCOc1ccc(-c2nnc(SCc3nc4ccccc4[nH]3)n2N)cc1	42*	2%	82	14%	18%
CN(c1ccc(C(=O)Nc2ccc3c(c2)OCCO3)cc1)S(C)(=O)=O	31*	?	59*	-5%	0%
Cn1c(/C=N/NC(=O)c2ccccc2)nc2ccccc21	31*	-3%	75*	-14%	-15%
COCCn1c(-c2cccs2)nc2nc3ccccc3nc21	13*	-1%	20	-5%	-6%
Cc1cc(C=C2C(=O)c3ccccc3C2=O)c(C)n1C	65*	-15%	63*	-15%	6%
COc1ccc(/C=C/C(=O)OC2CCCN(C)C2)cc1 (stereo unspecified)	26*	1%	48*	-4%	7%
COc1ccc(/C=C/c2c(-c3ccc(OC)cc3)oc3ccccc23)cc1	-1	3%	-4	-1%	15%
COc1ccc(N2CCN(S(=O)(=O)CCNC(=O)c3cc(=O)c4ccccc4o3)CC2)cc1	-1	4%	-8	/	0%
CCOc1ccc(N(CC(=O)Nc2cccc(Br)c2)S(C)(=O)=O)cc1	26*	2%	64*	-4%	8%
COC(=O)C/C=C\[C@@H](C)[C@@H]1C=C[C@H](OC(C)=O)[C@H](COC(C)=O)O1	/	/	/	1%[12.9 µM]	/
NS(=O)(=O)c1ccc(-c2ccc(C=C3C(=O)c4ccccc4C3=O)o2)cc1	-1	-3%	5	-7%	-4%
Cc1cc(Nc2ccc(N(C)C)cc2)n2ncnc2n1	44*	-1%	98*	3%	-3%
O=C(Nc1cccc2c1CCCC2)c1ccccc1Br	1	-6%	-12	6%	6%
COC(=O)c1ccc2nc(C(F)(F)F)[nH]c2c1	17*	-1%	11	?	-14%
CC(C)NC(=O)CCn1c(=S)oc2ccccc21	-4	4%	-10	1%	/
Oc1ccc(-c2nc3ccccc3s2)cc1	32*	16µM*	32	4%	-40%
CC(=O)NCCc1nc2cc(NC(=O)c3ccc(F)cc3)ccc2n1C	54*	0%	44*	-3%	-3%
O=C(Nc1ccccc1)C1=C(c2ccccc2)S(=O)(=O)CCS1(=O)=O	23*	-2%	45*	-5%	-5%
CCCOc1ccc(C(=O)N(Cc2cccs2)C2CCS(=O)(=O)C2)cc1 (stereo unspecified)	7	-4%	6	/	-7%
Cc1cc(C)c2c(N)c(C(=O)NC3CC3)sc2n1	13	-6%	15	-7%	-26%
O=C(Cn1cnc2c(nnn2-c2cccc(Cl)c2)c1=O)NCc1ccccc1	2	7%	-4	0%	9%
CCOC(=O)c1sc(Nc2ccc(OCC)cc2)nc1C	16	5%	35	-6%	0%
CN(Cc1cccs1)C(=O)Cc1csc(-c2ccccc2)n1	47*	-11%	69*	-6%	/
COc1cccc(-n2nnc3c(=O)n(Cc4ccccc4F)cnc32)c1	-1	1%	-12	4%	1%
SMILES	CHX counter	LmPK inh	Shiga toxin inh	Giardia FBPA inh	NS1 function inh
CC(C)Oc1ccc(/C(O)=C2/C(=O)C(=O)N(CCCN3CCOCC3)C2c2ccncc2)cc1 (stereo unspecified)	/	/	/	/	15%
COc1ccc(CCN2C(=O)c3ccccc3NC2c2cc(Cl)c(O)c(OC)c2)cc1 (stereo unspecified)	-2	-3%	-6	-3%	7%
O=[N+]([O-])c1ccc2c(c1)nc1n2CCN(c2ccccc2)C1	37*	4%	29*	-6%	-41%
COc1ccc(OC)c(C2CC(=O)N3CN(c4ccccc4F)CSC3=C2C#N)c1 (stereo unspecified)	7	-9%	39	?	-29%
Nc1ccc(N2CCOCC2)c(Cl)c1	-1	2%	-9	-9%	6%
S=c1[nH]nc(-c2cccnc2)n1-c1ccccc1	-1	-25%	-13	-23%	0%
O=C(CSC(=S)N1CCCCC1)N1N=CCC1c1ccccc1 (stereo unspecified)	71*	2%	163*	1%	11%
O=[N+]([O-])c1ccc(Sc2ccccc2)nc1	-2	-1%	10	-11%	15%
O=C1COc2ccc(NC(=O)c3ccccc3C(=O)O)cc2N1	-5	12%	-4	-4%	13%
COCCn1c(C)cc(C(=O)COC(=O)CCN2C(=O)c3ccccc3C2=O)c1C	7	-7%	-47	-2%	-5%
N/C(=N\OC(=O)Nc1ccccc1)c1cccc(C(F)(F)F)c1	29*	-3%	43*	-12%	5%
COCCNc1cc(N)c([N+](=O)[O-])cc1[N+](=O)[O-]	11	2%	9	-6%	-18%
COc1ccc(NC(=O)C(Cc2cc(C)cc(C)c2)C(C)C(=O)O)cc1 (stereo unspecified)	-4	-2%	-5	9%	2%
Cc1ccc(C)c(NC(=O)C2CC3CCC2C3)c1 (stereo unspecified)	14*	0%	23	7%	8%
O=C(CCCc1c[nH]c2ccccc12)NCc1cccs1	-1	0%	15	6%	/
CCCCn1c(CCn2nc(C)c(Br)c2C)n[nH]c1=S	21	18µM*	22	5%	2%
O=C(Nc1ccc(Cl)cn1)c1ccc2c(Cl)c3c(nc2c1)CCC3	35*	1%	64*	2%	6%
CCOC(=O)c1ccc(NCCOC)c([N+](=O)[O-])c1	40*	-5%	88*	-1%	-3%
COc1ccc(Cl)cc1NC(=O)c1noc2c1CCCC2	19*	10%	51*	-10%	/
CSc1nsc(SCC(=O)Nc2ccc(F)cc2F)n1	32*	0%	52*	0%	-4%
O=C(CN1C(=O)c2ccccc2C1=O)Nc1sc2c(c1C(=O)NCc1ccco1)CCCC2	4	3%	8	1%	9%
CN(C)CCOC(=O)c1ccc(COc2ccccc2Br)o1	-6	5%	2	-3%	-7%
CCCC1(C(=O)OC)C=C2C(=C(c3ccccc3)C(=O)C2C)CN1 (stereo unspecified)	/	/	/	-20%	/
COc1ccc(NC(=O)c2cc3ccccc3cc2OC)cc1OC	15*	1%	23	1%	0%
Cc1ccc2c(Cl)c(C(=O)NCC(c3ccco3)N3CCCC3)sc2c1 (stereo unspecified)	6	-10%	-4	/	-2%
N/C(=N\OC(=O)c1cccc(Cn2cc(C(F)(F)F)ccc2=O)c1)c1ccccc1	32*	1%	41*	-2%	-3%
Cc1c(Br)c([N+](=O)[O-])nn1CC(=O)N1CCc2ccccc21	-4	2%	-13	3%	/
O=C(COc1ccc(F)cc1)N1CCC(Cc2ccccc2)CC1	14*	0%	52	19%	-2%
